Rows were chosen to be rich in hits. Some 3.4% of all compounds tested hit in one or more screens of this group.
PP5 primary = PP5 phosphatase inhibitors, primary screen, biochemical, fluorescence; Serine/threonine-protein phosphatase 5 (Homo sapiens), P53041; purified PP5c, OMFP substrate fluorescence; inhibition, % at 6.7 µM; actives 0.18% (n = 320,000);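 active means inhibition above the campaign's mean inhibition across all tested compounds plus 3 SD, cut at about 9.5% in these data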
PAFAH1B3 inh = PAFAH1B3 enzyme inhibitors, primary screen, biochemical, fluorescence polarization, human. recombinant PAFAH1B3, FP-rhodamine probe. actives 0.28% (n = 340,000). inhibition, % at 3.39 µM. Platelet-activating factor acetylhydrolase IB subunit alpha1 (Homo sapiens), Q15102;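 active means inhibition above the screen-wide average of all tested compounds plus 3 SD, cut at about 25% in these data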
Target sequence (Q15102 whole entry, looked up): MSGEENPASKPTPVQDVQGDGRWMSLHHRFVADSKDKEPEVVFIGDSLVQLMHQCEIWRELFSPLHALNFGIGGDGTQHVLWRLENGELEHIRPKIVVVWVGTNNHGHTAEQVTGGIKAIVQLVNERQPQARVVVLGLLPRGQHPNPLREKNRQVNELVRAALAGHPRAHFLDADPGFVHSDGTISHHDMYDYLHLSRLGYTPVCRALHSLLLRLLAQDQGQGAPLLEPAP
pPAFAH FP inh = pPAFAH enzyme inhibitors, primary screen, biochemical, fluorescence polarization, human; AID 463082, 2010; recombinant pPAFAH, FP-rhodamine probe fluorescence polarization; Platelet-activating factor acetylhydrolase (Homo sapiens), Q13093; actives 1.5% (n = 330,000); inhibition, % at 3.39 µM;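 active means inhibition above the mean inhibition across the screen plus 3 SD, cut at about 25% in these data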;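 further: inhibitors block binding of the rhodamine activity-based probe so polarization drops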
PAFAH2 FP inh = PAFAH2 enzyme inhibitors, primary screen, biochemical, fluorescence polarization, human. Platelet-activating factor acetylhydrolase 2, cytoplasmic (Homo sapiens), Q99487. recombinant PAFAH2, FP-rhodamine activity probe. inhibition, % at 3.39 µM. actives 0.99% (n = 340,000). AID 492956, 2010;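 active means inhibition above the mean over all tested compounds plus 3 SD, cut at about 30% in these data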;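 further: inhibitors block probe labeling of enzyme so polarization drops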
PAFAH1B2 FP inh = PAFAH1B2 enzyme inhibitors, primary screen, biochemical, fluorescence polarization, human; inhibition, % at 3.39 µM; Platelet-activating factor acetylhydrolase IB subunit alpha2 (Homo sapiens), P68402; recombinant PAFAH1B2, FP-rhodamine activity probe; actives 1.2% (n = 340,000);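 active means inhibition above the mean of all tested compounds plus 3 SD, cut at about 24% in these data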
Target sequence (P68402 whole entry, looked up): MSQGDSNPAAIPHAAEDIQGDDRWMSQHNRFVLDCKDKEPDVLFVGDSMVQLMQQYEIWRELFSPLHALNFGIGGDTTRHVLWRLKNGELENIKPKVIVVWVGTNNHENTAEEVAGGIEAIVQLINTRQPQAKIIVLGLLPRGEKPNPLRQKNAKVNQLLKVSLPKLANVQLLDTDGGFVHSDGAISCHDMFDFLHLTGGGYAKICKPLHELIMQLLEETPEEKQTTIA
PP1 counter = PP1-alpha phosphatase inhibitors, primary screen, counter-screen for PP5 inhibitor project, biochemical, fluorescence, OMFP substrate, single point | Serine/threonine-protein phosphatase PP1-alpha catalytic subunit (Homo sapiens), P62136 | purified PP1alpha | inhibition, % at 6.7 µM | actives 0.9% (n = 320,000) | AID 2235, 2010;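 active means inhibition above the mean inhibition of all tested compounds plus 3 SD, computed separately for each screening campaign, cut at about 15% in these data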
Each line names hits and unclear results; the compound was inactive in the other large screens.

CN1C[C@@H]2[C@@H]3C(=O)N(Cc4ccccc4)C(=O)[C@@H]3[C@](Cc3ccccc3)(C1=O)N2C(=O)c1ccc(Cl)cc1	none (no result: PP5 primary, pPAFAH FP inh, PP1 counter)
CCOC(=O)CSc1nc2c(sc(=S)n2-c2ccccc2OC)c(=O)n1-c1ccccc1OC	none
Cc1cccc(/N=C/c2nc(-c3ccccc3Br)oc2O)n1	pPAFAH FP inh 32, PAFAH2 FP inh 66
O=C(C=Cc1ccco1)c1cc(Cl)ccc1O	none (no result: PP5 primary, pPAFAH FP inh, PP1 counter)
Cc1nn(C)cc1S(=O)(=O)N1CCCCC1C (configuration not stated)	none
O=C1CCCCC1Nc1ccc2ccccc2c1 (configuration not stated)	none (no result: PP5 primary, pPAFAH FP inh, PP1 counter)
O=C(O)c1ccc(N/N=C/c2ccc(OC(=O)c3ccccc3Cl)cc2)cc1	pPAFAH FP inh 26.9
CCc1cc(Cn2nc(-c3ccccc3)cc2C(=O)NCc2ccc(C)cc2)on1	none
COc1ccc(/C(N)=N/OC(=O)CSc2ccc(C)cc2)cc1OC	PAFAH1B2 FP inh 64
CC(C)(C)c1ccc(NC(=O)COC(=O)c2ccc(NS(=O)(=O)c3ccc(F)c(F)c3)cc2)cc1	pPAFAH FP inh 31
Cc1c(O)cc2c(c1O)C(=O)CC(c1ccc(O)cc1)O2 (configuration not stated)	pPAFAH FP inh 32
CCOC(=O)CC(=O)CSc1nc(-c2ccccc2)cc(-c2ccccc2)c1C#N	PP1 counter 17
Cc1nc(N2CCCCC2)sc1C(=O)c1ccc(SCCO)c([N+](=O)[O-])c1	pPAFAH FP inh 27.2
COc1cccc(Nc2ccc(C(=O)O)cc2N)c1	pPAFAH FP inh 25
O=C(Nc1nc(-c2cccs2)cs1)c1ccc(S(=O)(=O)N2CCCCC2)cc1	none
CC(=O)Nc1ccc(S(=O)(=O)N2CCC(C(=O)NCCc3ccc(Cl)cc3)CC2)cc1	PAFAH1B2 FP inh 27 (no result: PP5 primary, pPAFAH FP inh, PP1 counter)
Cc1ccc(S(=O)(=O)Oc2cccc(/C=N/n3cnnc3)c2)cc1	PAFAH1B2 FP inh 24
CC(Cc1ccc(Cl)cc1)N1CCC(n2nccc2NC(=O)C2CCCC2)CC1 (configuration not stated)	none
Cc1ccc(C(=O)NNC(=O)C2CCN(S(=O)(=O)c3ccc(Cl)cc3)CC2)cc1	PAFAH1B2 FP inh 26
Cc1cc(C(=O)N/N=C2\CC(=O)c3ccccc32)c(C)n1-c1ccccc1	pPAFAH FP inh 31
Cc1ccc(NC(=O)COC(=O)CNC(=O)c2ccc(C)s2)cc1	none
Cc1ccc(C)c(S(=O)(=O)NC(C)CCc2ccccc2)c1 (configuration not stated)	PAFAH1B2 FP inh 29
Cc1nnc(SCC(=O)Nc2sc3c(c2C#N)CCCC3)[nH]c1=O	none
Cc1[nH]n(-c2ccccc2)c(=O)c1/C=N/Nc1nncc(-c2ccccc2)n1	PP1 counter 17.0
O=c1cc[nH]c2c(Cl)cccc12	none
COc1ccccc1OCCCOc1cccc(/C=C2\SC(=O)NC2=O)c1	PP1 counter 16
COc1ccccc1OCc1nnc(SCC(=O)c2cc(Cl)ccc2OC)o1	PP1 counter 16.9
CCOC(=O)c1cc(C#N)c(SCC(=O)c2cc(C#N)c(SC)nc2C)[nH]c1=O	none
Cc1ccc(-c2c(C(=O)NCc3ccccc3)oc(=O)c3ccccc23)cc1	pPAFAH FP inh 32
CCN(CC(=O)NC1CCS(=O)(=O)C1)S(=O)(=O)c1ccccc1Cl (configuration not stated)	none
CN(Cc1ccccc1)C(=O)COC(=O)c1ccc2c(c1)OCO2	pPAFAH FP inh 25.5
O=C(O)c1cc(O)c2c(c1)[C@@H]([C@H]1c3cc(C(=O)O)cc(O)c3C(=O)c3c(O[C@@H]4O[C@H](CO)[C@@H](O)[C@H](O)[C@H]4O)cccc31)c1cccc(O[C@@H]3O[C@H](CO)[C@@H](O)[C@H](O)[C@H]3O)c1C2=O	pPAFAH FP inh 95 (no result: PP5 primary, PAFAH1B3 inh, PAFAH2 FP inh, PAFAH1B2 FP inh, PP1 counter)
CC(C)(C)c1ccc(C(=O)NCCC(=O)N2CCN(c3ncccn3)CC2)cc1	PAFAH1B2 FP inh 30
Cc1nc2oc3c(NCc4ccccc4)ncnc3c2c2c1COC(C)(C)C2	pPAFAH FP inh 27
COc1ccc(OCCCC(=O)OCC(=O)Nc2ccc(Cl)cn2)cc1	pPAFAH FP inh 26
O=C(COc1ccccc1)NCCSCc1ccc(Cl)cc1	none
O=c1cc(CSc2ccc(S(=O)(=O)N3CCCCC3)cn2)nc2sccn12	PAFAH1B2 FP inh 25
O=C(CSc1ccc(S(=O)(=O)N2CCCC2)cn1)Nc1ccc([N+](=O)[O-])cc1C(F)(F)F	PAFAH1B2 FP inh 26.7 (no result: PP5 primary, pPAFAH FP inh, PP1 counter)

Assay outcomes: PubChem, The Scripps Research Institute Molecular Screening Center
